Where “and” joins values, the source holds several entries; their conditions need not be identical. Identical values can stand only once. Inconclusive results are not listed. More than one record can exist for a structure, and the calls need not agree. Calls of active or inactive are those of the source. Unless noted, calls follow the shape of the dose curve; as a rule, active = well fitted curve in the direction sought with a large enough effect in the repeat runs; inconclusive = weak or mixed curves; inactive = no such curve, though single readings can be large; an effect the other way counts as inactive or inconclusive.
Assays:
[1] = qHTS assay to identify small molecule antagonists of the sonic hedgehog signaling (Shh) pathway (AID 1259369; calls by dose curve; also: nearly all actives have a fitted effect of over 45% in size; also: potency is read from the fitted curve at half-maximal effect)
Summary of the method: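 Luminescence readout: firefly Luc under Gli1 response element in 3T3Gli1-Luc cells (NIH/3T3 clone). Antagonist mode, stimulation by conditioned medium; compound exposure 24hr at 37 C, 5% CO2.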

[2] = molecular target: Estrogen receptor beta (Homo sapiens) (UniProt Q92731); assay: qHTS assay to identify small molecule agonists of the estrogen receptor beta (ER-beta) signaling pathway (AID 1259377; active = well fitted activation curve with a large enough effect in the signal ratio in the repeat runs, not every such curve was filed as active; the % refers to the signal ratio)
Summary of the method: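 Beta-lactamase reporter readout: fluorescence of LiveBLAzer B/G FRET substrate after 2 h at room temperature, following 16 h compound treatment of ER-beta-UAS-bla HEK293T cells at 37C in 2% charcoal-stripped FBS medium.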

[3] = molecular target: Estrogen receptor beta (Homo sapiens) (UniProt Q92731); assay: qHTS assay to identify small molecule antagonists of the estrogen receptor beta (ER-beta) signaling pathway (AID 1259378; active = well fitted inhibition curve with a large enough effect in the signal ratio in the repeat runs, not every such curve was filed as active; the % refers to the signal ratio; also: potency is read from the fitted curve at half-maximal effect)
Summary of the method: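 ER-beta-UAS-bla HEK293T (GripTite) cells in 2% charcoal-stripped FBS medium were preincubated 6 hr at 37C, dosed with compound, then stimulated with 1 nM E2 (final) for 16 hr; beta-lactamase reporter read by B/G FRET fluorescence after 2 hr substrate loading.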

[4] = qHTS assay to identify small molecule agonists of the androgen receptor (AR) signaling pathway in the presence of an antagonist - cell viability counter screen (AID 1259379); also: nearly all actives have a fitted effect of over 25% in size; also: potency is read from the fitted curve at half-maximal effect
Summary of the method: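 Viability counter screen: CellTiter-Fluor fluorescence, measured in the same wells as the luciferase read-out. MDA-kb2 cells, 3,000/well, with nilutamide at 3.0uM final and compounds at 15 concentrations, 16 hr at 37C, 0% CO2.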

[5] = qHTS assay to identify small molecule agonists of the estrogen receptor beta (ER-beta) signaling pathway - cell viability counter screen (AID 1259380); also: nearly all actives have a fitted effect of over 30% in size; also: potency is read from the fitted curve at half-maximal effect
Summary of the method: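 Luminescence read-out (CellTiter-Glo, 30 min, room temp) taken in the same wells as the beta-lactamase reporter assay; ER-beta-UAS-bla HEK293T cells exposed to DMSO-dissolved compounds for 16 hr at 37C in 2% charcoal-stripped FBS medium.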

[6] = qHTS assay to identify small molecule antagonists of the estrogen receptor beta (ER-beta) signaling pathway - cell viability counter screen (AID 1259382); also: nearly all actives have a fitted effect of over 55% in size; also: potency is read from the fitted curve at half-maximal effect
Summary of the method: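 Luminescent ATP read-out (CellTiter-Glo, 30 min, RT) taken in the same wells as the bla reporter assay. HEK293T ER-beta-UAS-bla cells in 2% charcoal-stripped FBS were exposed to compounds with 1nM E2 for 16 hr at 37C.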

[7] = qHTS assay to identify small molecule agonists of the estrogen receptor alpha (ER-alpha) signaling pathway in the presence of an antagonist - cell viability counter screen (AID 1259386);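 also: cells exposed to compounds for 22 h at 37 °C before the viability read; nearly all actives have a fitted effect of over 30% in size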; also: potency is read from the fitted curve at half-maximal effect
Summary of the method: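 Read-out: CellTiter-Fluor fluorescence after 1hr reagent incubation, measured in the same wells as the luciferase readout. VM7Luc4E2 cells were exposed to 15 compound concentrations with 10.0nM ICI-182,780 for 22hr at 37C.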

[8] = molecular target: Progesterone receptor (Homo sapiens) (UniProt P06401); assay: qHTS assay to identify small molecule agonists of the progesterone receptor (PR) signaling pathway (AID 1346784; calls by dose curve; also: nearly all actives have a fitted effect of over 30% in size)
Summary of the method: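 HEK 293T PR-UAS-bla reporter cells, 2% charcoal-stripped FBS; 6 hr settle at 37C/5% CO2, compound (DMSO) 16 hr, LiveBLAzer B/G FRET substrate 2 hr RT, fluorescence intensity read.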

[9] = molecular target: Progesterone receptor (Homo sapiens) (UniProt P06401); assay: qHTS assay to identify small molecule antagonists of the progesterone receptor (PR) signaling pathway (AID 1346795; active = well fitted inhibition curve with a large enough effect in the signal ratio in the repeat runs, not every such curve was filed as active; the % refers to the signal ratio; also: potency is read from the fitted curve at half-maximal effect)
Summary of the method: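 Beta-lactamase reporter, HEK293T PR-UAS-bla line; 2% charcoal-stripped FBS; 6 hr pre-incubation, 37C/5% CO2. Compound + R5020 1 nM final, 16 hr. LiveBLAzer B/G FRET substrate, 2 hr RT; fluorescence intensity read.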

[10] = qHTS assay to identify small molecule antagonists of the progesterone receptor (PR) signaling pathway - cell viability counter screen (AID 1346798); also: nearly all actives have a fitted effect of over 50% in size; also: potency is read from the fitted curve at half-maximal effect
Summary of the method: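 Luminescence readout (CellTiter-Glo, 30 min, RT) of viability in PR-UAS-bla HEK293T cells exposed to compound and R5020 agonist for 16 hr at 37C, 5% CO2; run in the same wells as the beta-lactamase reporter read.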

[11] = qHTS assay to identify small molecule agonists of the progesterone receptor (PR) signaling pathway - cell viability counter screen (AID 1346799; calls by dose curve; also: nearly all actives have a fitted effect of over 45% in size; also: potency is read from the fitted curve at half-maximal effect)
Summary of the method: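 HEK293T PR-UAS-bla, 3,000 cells/well, 2% charcoal-stripped FBS; 6 h settle, compound 16 h at 37C/5% CO2; LiveBLAzer 2 h RT, then CellTiter-Glo 30 min RT, luminescence read.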

[12] = qHTS assay to identify small molecule antagonists of the TGF-beta/Smad signaling pathway - cell viability counter screen (AID 1346824); also: nearly all actives have a fitted effect of over 50% in size; also: potency is read from the fitted curve at half-maximal effect
Summary of the method: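 SBE-bla HEK 293T cells were plated overnight at 37 C, then given compounds in DMSO plus TGF-beta1 (added as 0.25 ng/mL solution) for 5 hr. After the bla read, CellTiter-Glo was added to the same wells and luminescence read after 30 min at room temperature.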

[13] = qHTS assay to identify small molecule agonists of the TGF-beta/Smad signaling pathway - cell viability counter screen (AID 1346829); also: nearly all actives have a fitted effect of over 45% in size; also: potency is read from the fitted curve at half-maximal effect
Summary of the method: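 Tox21 qHTS format: SBE-bla HEK 293T cells treated with DMSO-dissolved compounds for 5 hr; CellTiter-Glo luminescence after 30 min at room temperature.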

[14] = qHTS assay to identify small molecule agonists of the TGF-beta/Smad signaling pathway (AID 1346859; active = well fitted activation curve with a large enough effect in the signal ratio in the repeat runs, not every such curve was filed as active; the % refers to the signal ratio; also: series mostly up to about 77 µM)
Summary of the method: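 Read-out: fluorescence at 460 and 530 nm (405 nm excitation) after a 2 hr room-temperature incubation with beta-lactamase FRET substrate. SBE-bla HEK 293T cells had been treated with test compounds for 5 hr at 37 C.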

[15] = molecular target: Thyrotropin-releasing hormone receptor (Homo sapiens) (UniProt P34981); assay: qHTS assay to identify small molecule antagonists of the thyrotropin-releasing hormone receptor (TRHR) signaling pathway (AID 1346877; active = well fitted inhibition curve with a large enough effect in the repeat runs, not every such curve was filed as active; also: series mostly up to about 51 µM)
Summary of the method: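 HEK293/TRHR cells, 18 h, 37 °C; Ca2+ dye 2 h; cpd 5 min RT; TRH 1 nM final; fluorescence read 3 min, 1 s intervals; 15 concs, triplicate.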

[16] = molecular target: Estrogen receptor (Homo sapiens) (UniProt P03372); assay: qHTS assay to identify small molecule agonists of the estrogen receptor alpha (ER-alpha) signaling pathway in the presence of an antagonist (AID 1259383; calls by dose curve; also: top concentration of the series differs between compounds; nearly all actives have a fitted effect of over 15% in size)
Summary of the method: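 Luciferase luminescence (ONE-Glo, 30min at room temperature) measured in VM7Luc4E2 cells after 22hr compound exposure at 15 concentrations, with 10.0nM ICI-182,780 final present; cells express endogenous ER-alpha and carry four EREs upstream of luciferase.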

[17] = molecular target: Thyrotropin receptor (Homo sapiens) (UniProt P16473); assay: qHTS assay to identify small molecule antagonists of the thyroid stimulating hormone receptor (TSHR) signaling pathway (AID 1259385; calls by dose curve; also: nearly all actives have a fitted effect of over 20% in size; also: potency is read from the fitted curve at half-maximal effect)
Summary of the method: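 TSHR-HEK293 cells were plated and held 18 h at 37C/5% CO2, then given compound plus Ro20-1724 and stimulated with TSH at 1.5 ng/mL final. After 30 min at room temperature, cAMP was detected with cAMP-d2/anti-cAMP-cryptate (1 h) by fluorescence.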

[18] = qHTS assay to identify small molecule agonists or antagonists of the thyroid stimulating hormone receptor (TSHR) signaling pathway - wild type cell line counter screen (AID 1259384; calls by dose curve)
Summary of the method: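 Wild-type HEK293 cells were plated 18 h at 37 C/5% CO2, pin-dosed with compound plus Ro20-1724 medium, held 30 min at room temperature, then given cAMP-d2 and anti-cAMP-cryptate; fluorescence was read after 1 h. Fifteen concentrations, triplicate.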

[19] = molecular target: Thyrotropin-releasing hormone receptor (Homo sapiens) (UniProt P34981); assay: qHTS assay to identify small molecule agonists of the thyrotropin-releasing hormone receptor (TRHR) signaling pathway (AID 1346891; calls by dose curve;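 also: HEK293 cells expressing TRHR with calcium dye readout; series mostly up to about 58 µM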)
Summary of the method: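 HEK293/TRHR cells, 1500 per well, 18 h 37 °C; Ca dye 2 h 37 °C; pin-tool compound addition (agonist mode); kinetic fluorescence 3 min, 1 s reads; 15 concentrations, triplicate.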

[20] = molecular target: Androgen receptor (Homo sapiens) (UniProt P10275); assay: qHTS assay to identify small molecule agonists of the androgen receptor (AR) signaling pathway in the presence of an antagonist (AID 1259381; calls by dose curve; also: nearly all actives have a fitted effect of over 15% in size)
Summary of the method: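 Luciferase read-out (ONE-Glo, 30min room temperature) in MDA-kb2 MMTV-reporter cells; agonist mode run in presence of AR antagonist nilutamide, 3.0uM final. Compounds tested as 15-point series, 16hr exposure at 37C, 0% CO2.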

Measured: Potency

Thyrotropin receptor (Homo sapiens), sequence (P16473 whole entry, looked up): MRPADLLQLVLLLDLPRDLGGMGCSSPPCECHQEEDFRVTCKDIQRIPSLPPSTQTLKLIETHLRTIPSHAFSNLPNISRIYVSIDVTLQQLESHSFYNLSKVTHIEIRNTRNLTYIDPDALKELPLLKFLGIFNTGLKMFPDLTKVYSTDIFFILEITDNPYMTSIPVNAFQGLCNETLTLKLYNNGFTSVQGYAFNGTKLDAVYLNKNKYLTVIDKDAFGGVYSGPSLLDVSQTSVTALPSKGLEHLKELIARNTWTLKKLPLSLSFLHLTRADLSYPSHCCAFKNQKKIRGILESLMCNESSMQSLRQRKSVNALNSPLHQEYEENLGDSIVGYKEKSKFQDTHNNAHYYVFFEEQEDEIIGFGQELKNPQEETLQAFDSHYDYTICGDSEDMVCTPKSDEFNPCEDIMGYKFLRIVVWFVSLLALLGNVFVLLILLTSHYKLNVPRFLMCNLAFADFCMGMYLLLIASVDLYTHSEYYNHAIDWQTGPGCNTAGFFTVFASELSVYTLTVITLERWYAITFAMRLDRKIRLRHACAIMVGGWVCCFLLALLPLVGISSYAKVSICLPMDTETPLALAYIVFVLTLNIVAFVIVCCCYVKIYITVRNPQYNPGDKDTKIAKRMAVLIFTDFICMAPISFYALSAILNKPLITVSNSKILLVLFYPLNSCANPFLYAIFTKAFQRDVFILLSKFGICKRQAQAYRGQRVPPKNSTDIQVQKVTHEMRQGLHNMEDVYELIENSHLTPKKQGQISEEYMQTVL
Androgen receptor (Homo sapiens), sequence (P10275 whole entry, looked up): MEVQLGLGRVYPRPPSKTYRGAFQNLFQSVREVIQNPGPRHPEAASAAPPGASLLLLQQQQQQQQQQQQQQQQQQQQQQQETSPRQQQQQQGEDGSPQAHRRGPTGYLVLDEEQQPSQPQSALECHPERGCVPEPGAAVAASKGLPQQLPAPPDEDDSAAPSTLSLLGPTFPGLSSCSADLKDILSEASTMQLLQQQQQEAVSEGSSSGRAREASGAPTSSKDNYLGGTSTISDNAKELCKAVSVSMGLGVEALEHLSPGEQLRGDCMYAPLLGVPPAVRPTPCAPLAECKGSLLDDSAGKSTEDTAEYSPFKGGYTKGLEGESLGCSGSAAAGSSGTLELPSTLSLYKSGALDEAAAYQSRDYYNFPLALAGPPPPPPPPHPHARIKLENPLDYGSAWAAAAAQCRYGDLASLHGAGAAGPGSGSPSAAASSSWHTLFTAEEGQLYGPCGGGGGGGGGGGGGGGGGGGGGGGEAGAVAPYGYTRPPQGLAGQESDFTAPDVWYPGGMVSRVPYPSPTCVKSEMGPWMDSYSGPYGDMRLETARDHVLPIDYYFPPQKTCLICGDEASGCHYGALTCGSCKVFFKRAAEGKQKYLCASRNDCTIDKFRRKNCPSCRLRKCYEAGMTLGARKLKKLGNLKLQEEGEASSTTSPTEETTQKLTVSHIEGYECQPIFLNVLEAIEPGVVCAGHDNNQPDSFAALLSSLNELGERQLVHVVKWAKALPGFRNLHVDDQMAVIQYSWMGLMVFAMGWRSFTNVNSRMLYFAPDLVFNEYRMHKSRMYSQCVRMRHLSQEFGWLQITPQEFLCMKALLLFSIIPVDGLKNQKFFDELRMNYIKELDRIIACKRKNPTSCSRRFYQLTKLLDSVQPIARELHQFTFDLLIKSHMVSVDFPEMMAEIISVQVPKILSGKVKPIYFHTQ
Thyrotropin-releasing hormone receptor (Homo sapiens), sequence (P34981 whole entry, looked up): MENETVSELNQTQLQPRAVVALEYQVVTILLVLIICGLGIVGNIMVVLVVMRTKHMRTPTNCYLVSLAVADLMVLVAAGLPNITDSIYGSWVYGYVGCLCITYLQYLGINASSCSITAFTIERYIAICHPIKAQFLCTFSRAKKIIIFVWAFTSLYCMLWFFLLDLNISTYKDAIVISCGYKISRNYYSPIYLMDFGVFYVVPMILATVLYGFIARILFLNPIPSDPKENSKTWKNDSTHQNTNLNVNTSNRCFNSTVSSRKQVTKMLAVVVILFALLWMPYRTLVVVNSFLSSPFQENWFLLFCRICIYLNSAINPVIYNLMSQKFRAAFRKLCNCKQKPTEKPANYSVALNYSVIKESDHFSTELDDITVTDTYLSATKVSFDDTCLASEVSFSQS
Estrogen receptor (Homo sapiens), sequence (P03372 whole entry, looked up): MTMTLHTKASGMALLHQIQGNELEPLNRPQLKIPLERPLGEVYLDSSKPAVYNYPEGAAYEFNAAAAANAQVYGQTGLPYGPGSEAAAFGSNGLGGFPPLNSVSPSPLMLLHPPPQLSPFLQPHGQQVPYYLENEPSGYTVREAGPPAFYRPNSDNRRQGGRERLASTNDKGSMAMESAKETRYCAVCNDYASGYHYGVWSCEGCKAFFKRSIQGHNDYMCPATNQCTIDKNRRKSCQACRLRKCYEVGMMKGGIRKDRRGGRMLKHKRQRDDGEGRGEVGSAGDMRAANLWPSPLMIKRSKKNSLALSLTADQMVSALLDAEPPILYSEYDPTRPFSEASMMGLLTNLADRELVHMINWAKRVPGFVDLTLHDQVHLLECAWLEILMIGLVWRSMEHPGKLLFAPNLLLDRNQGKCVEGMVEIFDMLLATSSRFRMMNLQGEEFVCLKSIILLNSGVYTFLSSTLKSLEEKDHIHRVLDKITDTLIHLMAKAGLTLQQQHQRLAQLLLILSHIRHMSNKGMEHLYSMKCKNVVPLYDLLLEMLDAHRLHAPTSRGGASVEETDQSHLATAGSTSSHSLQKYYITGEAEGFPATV
Progesterone receptor (Homo sapiens), sequence (P06401 whole entry, looked up): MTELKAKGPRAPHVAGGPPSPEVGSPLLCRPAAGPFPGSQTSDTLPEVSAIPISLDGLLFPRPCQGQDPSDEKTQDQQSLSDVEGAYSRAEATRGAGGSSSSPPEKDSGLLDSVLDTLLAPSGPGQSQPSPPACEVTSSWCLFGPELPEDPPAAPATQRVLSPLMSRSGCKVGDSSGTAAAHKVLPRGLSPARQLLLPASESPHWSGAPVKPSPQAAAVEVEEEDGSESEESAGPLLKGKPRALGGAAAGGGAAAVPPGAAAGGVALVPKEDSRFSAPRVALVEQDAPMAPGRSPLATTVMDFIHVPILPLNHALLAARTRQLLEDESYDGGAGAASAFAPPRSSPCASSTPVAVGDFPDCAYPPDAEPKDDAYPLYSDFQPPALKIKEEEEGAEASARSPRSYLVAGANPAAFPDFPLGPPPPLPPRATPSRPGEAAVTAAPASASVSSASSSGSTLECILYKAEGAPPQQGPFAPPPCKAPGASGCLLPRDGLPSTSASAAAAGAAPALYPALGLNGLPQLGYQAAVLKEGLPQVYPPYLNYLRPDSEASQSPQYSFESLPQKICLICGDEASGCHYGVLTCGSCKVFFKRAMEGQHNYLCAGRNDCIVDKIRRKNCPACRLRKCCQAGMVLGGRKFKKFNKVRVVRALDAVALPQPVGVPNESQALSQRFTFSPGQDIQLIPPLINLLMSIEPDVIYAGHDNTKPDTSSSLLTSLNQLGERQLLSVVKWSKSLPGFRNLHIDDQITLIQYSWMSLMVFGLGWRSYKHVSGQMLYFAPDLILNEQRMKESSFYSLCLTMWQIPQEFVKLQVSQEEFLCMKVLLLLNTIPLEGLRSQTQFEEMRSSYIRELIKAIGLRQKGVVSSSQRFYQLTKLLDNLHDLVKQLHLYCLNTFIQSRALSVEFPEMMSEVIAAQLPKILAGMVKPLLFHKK
Estrogen receptor beta (Homo sapiens), sequence (Q92731 whole entry, looked up): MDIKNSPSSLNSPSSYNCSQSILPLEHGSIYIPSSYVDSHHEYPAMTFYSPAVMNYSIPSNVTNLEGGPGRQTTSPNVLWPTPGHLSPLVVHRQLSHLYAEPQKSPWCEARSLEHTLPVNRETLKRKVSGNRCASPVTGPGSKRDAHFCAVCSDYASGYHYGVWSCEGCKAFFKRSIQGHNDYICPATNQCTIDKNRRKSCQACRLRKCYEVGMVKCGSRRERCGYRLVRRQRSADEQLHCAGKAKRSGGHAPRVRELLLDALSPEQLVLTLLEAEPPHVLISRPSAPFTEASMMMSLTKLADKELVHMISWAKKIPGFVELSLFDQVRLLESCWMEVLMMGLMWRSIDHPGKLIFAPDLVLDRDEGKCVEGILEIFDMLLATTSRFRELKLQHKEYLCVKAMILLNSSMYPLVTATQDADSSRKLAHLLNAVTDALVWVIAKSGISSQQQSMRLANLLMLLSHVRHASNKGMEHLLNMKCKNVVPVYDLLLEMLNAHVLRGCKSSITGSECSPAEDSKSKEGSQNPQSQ

O=P(OCCCl)(OCCCl)OCCCl
not listed: [16] | [17] | [18] | [19] | [20]
inactive: all other assays above

O=[N+]([O-])c1ccc(Nc2ccccc2)cc1
active: [1] 17.2 µM | [4] 30.9 µM and 30.6 µM | [7] 27.5 µM and 27.3 µM
not listed: [3] | [9] | [11] | [12] | [18] | [19] | [20]
inactive: all other assays above

Cc1cc(Cl)ccc1N=CN(C)C
not listed: [9] | [16] | [19] | [20]
inactive: all other assays above

CC(C)Nc1ccc(Nc2ccccc2)cc1
inactive: [2] | [16] | [12] | [13] | [14] | [15]
active: [1] 5.43 µM | [4] 60.9 µM and 68.6 µM | [5] 19.3 µM and 27.3 µM | [6] 15.3 µM and 27.3 µM | [7] 60.9 µM

COP(=O)(NC(C)=O)SC (stereo not drawn)
27.3 µM (active) and inactive: [1]
not listed: [9] | [16] | [17] | [18] | [20]
inactive: all other assays above

CC(C)(O)C#N
not listed: [2] | [9] | [10] | [16] | [20]
inactive: all other assays above

N#Cc1c(Cl)c(Cl)c(Cl)c(C#N)c1Cl
inactive: [16] | [18] | [14]
active: [1] 0.3 µM | [3] 3.78 µM | [4] 16.9 µM and 24.3 µM | [5] 8.47 µM and 19.3 µM | [6] 9.5 µM and 15.4 µM | [7] 23.9 µM and 54.5 µM | [9] 3.37 µM and 3.86 µM | [10] 19 µM and 13.7 µM | [11] 21.3 µM and 19.3 µM | [12] 48 µM and 49 µM | [13] 48 µM and 54.9 µM

COc1ccc(C=O)cc1OC
active: [1] 24.6 µM
not listed: [9] | [10] | [17] | [18] | [20]
inactive: all other assays above

N#CC(c1ccccc1)c1ccccc1
not listed: [12] | [16] | [18] | [20]
inactive: all other assays above

Oc1ccc(Cl)cc1Cc1ccccc1
inactive and 55.1 µM (active): [17]
active: [1] 13.7 µM and 24.6 µM | [5] 54.5 µM and 27.6 µM | [6] 48.6 µM and 52.1 µM
not listed: [2] | [9] | [11] | [16] | [19]
inactive: all other assays above

CCOP(=O)(OCC)OCC
not listed: [16] | [18] | [20]
inactive: all other assays above

O=C1Nc2ccc(Cl)cc2C(c2ccccc2)=NC1O (stereo not drawn)
inactive: [3]

From PubChem BioAssay (Tox21)
